Only a selection was taken, and hits are over-represented in it overall.
S1P2 agonist = activates the human S1P2 receptor; 0.46% of 97,000 active; AID 729; O95136; S1P2-expressing cell line, agonist reporter read-out; activation, % at 4.5 µM; in the data active = activation above about 16%;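 also: 0% = vehicle low control and 100% = maximal reference agonist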
PostGolgi ctrl = growth of the yeast control strain, post-Golgi counter-screen; efflux-deficient yeast background strain, growth absorbance A615, 16 h; inhibition, % at 10 µM; 5% of 98,000 active; AID 738
PostGolgi yeast = growth inhibition of a yeast mutant, post-Golgi transport screen. post-Golgi transport phenotypic cell assay. inhibition, % at 10 µM. 0.9% of 98,000 active. AID 739;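 also: yeast cells grown in 1536-well plates; yeast grown about 18 h at 30C before absorbance read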
GALR2 blocker = blocks the human galanin receptor 2; AID 828; O43603; 0.39% of 140,000 active; GALR2-expressing cells, antagonist mode; inhibition, % at 4 µM; in the data active = inhibition above about 27%;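 also: cells stimulated with galanin 1-16 at roughly its EC80; 0% = agonist challenge control and 100% = basal control without agonist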
Target sequence (O43603 whole entry, looked up): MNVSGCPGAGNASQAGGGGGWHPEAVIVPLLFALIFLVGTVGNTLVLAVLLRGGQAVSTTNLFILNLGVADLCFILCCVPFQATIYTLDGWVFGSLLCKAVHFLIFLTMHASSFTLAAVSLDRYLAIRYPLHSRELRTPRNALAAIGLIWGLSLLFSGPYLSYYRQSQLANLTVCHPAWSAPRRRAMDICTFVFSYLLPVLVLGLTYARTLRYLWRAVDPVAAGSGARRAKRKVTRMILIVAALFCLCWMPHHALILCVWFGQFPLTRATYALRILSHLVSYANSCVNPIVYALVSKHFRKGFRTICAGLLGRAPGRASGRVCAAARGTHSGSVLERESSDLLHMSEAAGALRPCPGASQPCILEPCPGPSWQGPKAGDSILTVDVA
S1P2 blocker = antagonists of human S1P2 receptor. inhibition, % at 5 µM. 0.21% of 97,000 active. cell-based S1P2 antagonist assay, inhibition at 5 uM. O95136; in the data active = inhibition above about 45%;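 also: CRE beta-lactamase reporter cells expressing human S1P2 stimulated with S1P; 0% = agonist at EC80 alone and 100% = agonist plus reference antagonist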
GALR2 agonist = activates the human galanin receptor 2. GALR2-expressing cells, agonist activation read-out. activation, % (test concentration not listed). 0.48% of 140,000 active. AID 803; in the data active = activation above about 5%, passing the limit was not always enough;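 also: 0% = vehicle buffer wells and 100% = reference agonist at full effect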
An asterisk follows results filed as active; nt = not tested or not shown. Rule as the data show it, unless noted: active = inhibition above about 30%; inactive = the rest.

SMILES | S1P2 agonist | PostGolgi ctrl | PostGolgi yeast | GALR2 blocker | S1P2 blocker | GALR2 agonist
CCCC(c1nnnn1CS(=O)(=O)c1ccc(C)cc1)N1CCN(c2ccccc2)CC1 (configuration not stated) | -2 | 31* | -8 | -6 | 5 | -2
O=C(CSc1nnc(-c2cccnc2)s1)Nc1ccc(C(=O)O)cc1 | nt | nt | nt | -1 | nt | 0
COc1cccc(OCC(=O)N(Cc2nc(-c3ccc(Cl)cc3)no2)C(C)C)c1 | 1 | 54* | 10 | -6 | -13 | -2
Cc1ccc(-n2nnnc2SCC(=O)Nc2ncc(Cc3ccccc3Cl)s2)cc1 | nt | nt | nt | -14 | nt | -2
CC1CCCCN1CCNC(=O)Cn1nc(-c2ccccc2)ccc1=O (configuration not stated) | nt | 0 | 39* | -1 | nt | 0
COc1ccc(Cl)cc1NC(=S)NCCSc1ccc(C)cc1 | nt | nt | nt | -6 | nt | -1
Cc1cc(C)c(NC(=O)CSc2nc3c(c(=O)n2C)SC(C)C3)c(C)c1 (configuration not stated) | -3 | 31* | -2 | 7 | 17 | -1
Cc1ccc(S(=O)(=O)n2nc(C)c(Br)c2C)c(C)c1C | -2 | 48* | -7 | -2 | 2 | 0
O=C(COc1ccc2c(c1)CCC2)NCc1ccc(Cl)cc1 | nt | nt | nt | -6 | nt | -1
c1ccc(CCNc2ncnc3scc(C4COc5ccccc5O4)c23)cc1 (configuration not stated) | 1 | 43* | 2 | -7 | -21 | 0
O=C(/C=C1\NCC2c3ccccc3CCN2C1=O)c1ccccc1 (configuration not stated) | -6 | 8 | -4 | -4 | 26 | -2
O=C(CSc1ncn[nH]1)Nc1ccccc1Sc1ccc(Cl)cc1 | -4 | 4 | -4 | 8 | -8 | -3
COc1cccc2c(=O)cc(C)n(CC(=O)Nc3cccc(C)c3)c12 | nt | nt | nt | 9 | nt | -2
Cc1c(NC2=C(Cl)C(=O)N(c3ccccc3Cl)C2=O)c(=O)n(-c2ccccc2)n1C | nt | nt | nt | 2 | nt | -2
O=C(COC(=O)c1cccc(S(=O)(=O)N2CCc3ccccc3C2)c1)NCc1ccco1 | nt | 43* | -5 | 1 | nt | -2
COc1cccc(NC(=O)C2CCCN2C(=O)Nc2cccc(F)c2)c1 (configuration not stated) | -13 | 3 | 14 | -5 | 31 | -4
CCOC(=O)c1ccc(NC(=O)C(C)NS(=O)(=O)c2ccc(OC)cc2)cc1 (configuration not stated) | -7 | 36* | -5 | 10 | -5 | -1
O=Cc1ccc(Oc2cc(-c3ccccc3)nc(-c3ccccc3)n2)cc1 | nt | nt | nt | 6 | nt | -1
CNC(=O)COC(=O)/C=C/c1c(C)nn(-c2ccccc2)c1C | nt | nt | nt | -3 | nt | -1
Cc1ccccc1OCCn1cc(/C=C(\C#N)C(=O)NCc2ccco2)c2ccccc21 | nt | nt | nt | -5 | nt | 1
Cc1ccc(S(=O)(=O)c2nc(NCc3ccc4c(c3)OCO4)sc2Cl)cc1 | -3 | 48* | -10 | 3 | -4 | -3
CS(=O)(=O)N(Cc1ccccc1)c1ccc(C(=O)N2CCc3ccccc3C2)cc1 | -1 | 0 | 15 | 10 | 2 | -1
Cc1ccc(C(=O)CCNc2ccc(Cl)cc2)o1 | -2 | 19 | -4 | -4 | 2 | -2
O=C(c1cc(-c2ccccc2O)on1)N1CCc2ccccc2C1 | -3 | 56* | -1 | 4 | 5 | -1
Cc1ccc(OCc2nc(-c3ccccn3)no2)c(Br)c1 | -8 | 34* | -5 | -8 | -17 | -2
SMILES | S1P2 agonist | PostGolgi ctrl | PostGolgi yeast | GALR2 blocker | S1P2 blocker | GALR2 agonist
CCCCOC(=O)CSc1nnc(-c2cc(OC)c(OC)c(OC)c2)o1 | -2 | 32* | -2 | -6 | -3 | 0
Cc1ccc(C2CC(c3cccs3)=NN2C(=O)c2ccc(Br)o2)cc1 (configuration not stated) | -2 | 83* | 93* | -28 | -13 | 0
COc1ccc(OC)c(-c2cnc(OC(C)(C)C)nc2OC(C)(C)C)c1 | nt | nt | nt | -1 | nt | 2
CN(c1ccccc1)S(=O)(=O)c1cccc(C(=O)OCC(=O)NCc2ccc3c(c2)OCO3)c1 | nt | nt | nt | 3 | nt | 1
COc1cnc(N(C)C)nc1Sc1ccc(Cl)cc1 | 5 | 7 | -5 | -7 | -13 | 0
Cc1cc(C)nc(N/N=C/c2ccccc2)n1 | -1 | 2 | 8 | 15 | 5 | -1
CCOC(=O)c1ccccc1NC(=O)c1cccs1 | -5 | 21 | 2 | -2 | 0 | 0
COc1cccc(CNn2c(-c3cccc(C)c3)nc3ccccc3c2=O)c1 | 1 | 36* | 4 | -7 | -1 | 0
Cc1cc(S(=O)(=O)N2CCN(c3ccccc3C)CC2)ccc1F | -4 | 30* | -9 | 0 | -11 | -1
CCOc1cc(N2CCOCC2)c(OCC)cc1NC(=O)CN1CCc2ccccc2C1 | -8 | 39* | 9 | 2 | -10 | -1
CSc1ccc(S(=O)(=O)N2CCN(Cc3ccc4c(c3)OCO4)CC2)cc1 | nt | 53* | 55* | 6 | nt | -2
O=C(N/N=C/c1cccs1)c1cc(-c2ccc3ccccc3c2)n[nH]1 | -5 | 59* | -3 | -3 | -2 | -1
CC(=O)c1c(C(C)=O)c(C)n(-c2nc(-c3ccc(C)c(C)c3)c(C)s2)c1C | -2 | 48* | -1 | 3 | -1 | 2
COC(=O)c1ccc2nc(C)c(C)nc2c1 | -5 | 3 | 10 | -9 | -1 | -2
Cn1c(SCC(=O)N2c3ccccc3Sc3ccc(Cl)cc32)nnc1-c1ccco1 | nt | 60* | 53* | -5 | nt | -1
O=C(O)CSc1ccc2ccccc2n1 | -10 | 7 | 5 | 15 | -8 | -1
CCc1cc(=O)oc2c(CN3CCCC3)c(O)c(Cl)cc12 | 9 | -6 | 7 | -12 | 0 | 2
CC(C)CNC(=S)NC1CC2CCCC(C1)N2Cc1ccco1 (configuration not stated) | -9 | 31* | -9 | -12 | -16 | -1
Cc1nc2sc(C(c3cccs3)N3CCN(c4cccc(Cl)c4)CC3)c(O)n2n1 (configuration not stated) | nt | 48* | -1 | 11 | nt | -2
COc1ccc(OC)c(-c2cc(C(=O)N3CCN(c4ncccn4)CC3)c3ccccc3n2)c1 | -4 | 27 | 6 | 11 | -2 | -1
CC1CCCC(C)N1C(=O)COC(=O)C(Cc1ccccc1)NC(=O)c1cccs1 (configuration not stated) | nt | nt | nt | 8 | nt | -1
O=C(O)c1cccc(Nc2nc(-c3cccnc3)nc3ccccc23)c1 | nt | nt | nt | 0 | nt | 0
CC(C)[C@@H]1CC[C@@H](C)c2c(-c3ccccc3)n[nH]c21 | -4 | 41* | 5 | -10 | -5 | -1
COc1ccc(S(=O)(=O)N2CCN(C(=O)COc3ccc4c(C)cc(=O)oc4c3)CC2)cc1 | -3 | 30* | 5 | -3 | -8 | 1
CC1(C)Cc2c(C#N)c(SCc3ccccc3)nc(N3CCOCC3)c2CO1 | -6 | 38* | -5 | 1 | -1 | -2
